The full data set covers some 8,800 targets. This sample favours those with a hit. About 0.5% of all pairs of compound and target were hits.
Legend:
Assay in all cases: log2 fold change, soluble protein after heating vs DMSO (PISA); higher = thermal stabilisation; K562 lysate, 10 uM; active = over 0.2 and 3.5 SD of the protein, either way, in both replicates (recomputed)
lapatinib = compound: CS(=O)(=O)CCNCc1ccc(-c2ccc3ncnc(Nc4ccc(OCc5cccc(F)c5)c(Cl)c4)c3c2)o1 [lapatinib]
Procedure, shortened: (§1)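 Quantification was by TMTpro 16plex LC-MS/MS with equalised channel sums, applied to the supernatant after 21,000xg for 90 min. Samples were crude K562 extract at 1 mg/mL protein in PBS pH 7.4 with 1 mM MgCl2, treated with 10 μM compound for 30 min, heated for 3 min across 48°C-58°C, pooled and brought to 0.5% NP-40 at 4°C. Values are log-two fold changes in thermal stability relative to solvent controls, from duplicates.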

pictilisib = compound: CS(=O)(=O)N1CCN(Cc2cc3nc(-c4cccc5[nH]ncc45)nc(N4CCOCC4)c3s2)CC1 [pictilisib]
Procedure, shortened: as §1

crizotinib = compound: C[C@@H](Oc1cc(-c2cnn(C3CCNCC3)c2)cnc1N)c1c(Cl)ccc(F)c1Cl [crizotinib]
Procedure, shortened: as §1

[1] = compound: C[C@H](C1=CC=C(C=C1)C(=O)NC2=C3C=CNC3=NC=C2)N
Procedure, shortened: as §1

duvelisib = compound: C[C@H](Nc1ncnc2nc[nH]c12)c1cc2cccc(Cl)c2c(=O)n1-c1ccccc1 [duvelisib]
Procedure, shortened: as §1

gandotinib = compound: Cc1cc(Nc2cc(CN3CCOCC3)c3nc(C)c(Cc4ccc(Cl)cc4F)n3n2)n[nH]1 [gandotinib]
Procedure, shortened: as §1

tozasertib = compound: Cc1cc(Nc2cc(N3CCN(C)CC3)nc(Sc3ccc(NC(=O)C4CC4)cc3)n2)n[nH]1 [tozasertib]
Procedure, shortened: as §1

doramapimod = compound: Cc1ccc(-n2nc(C(C)(C)C)cc2NC(=O)Nc2ccc(OCCN3CCOCC3)c3ccccc23)cc1 [doramapimod]
Procedure, shortened: as §1

bafetinib = compound: Cc1ccc(NC(=O)c2ccc(CN3CC[C@H](N(C)C)C3)c(C(F)(F)F)c2)cc1Nc1nccc(-c2cncnc2)n1 [bafetinib]
Procedure, shortened: as §1

[2] = compound: Cc1cccc(CC(=O)N2CCc3c2ccc(-c2cn(C)c4ncnc(N)c24)c3F)n1
Procedure, shortened: as §1

nilotinib = compound: Cc1cn(-c2cc(NC(=O)c3ccc(C)c(Nc4nccc(-c5cccnc5)n4)c3)cc(C(F)(F)F)c2)cn1 [nilotinib]
Procedure, shortened: as §1

[3] = compound: Cc1nc(Nc2n[nH]c3c2CN(C(=O)N[C@H](CN(C)C)c2ccccc2)C3(C)C)c2sccc2n1
Procedure, shortened: as §1

dasatinib = compound: Cc1nc(Nc2ncc(C(=O)Nc3c(C)cccc3Cl)s2)cc(N2CCN(CCO)CC2)n1 [dasatinib]
Procedure, shortened: as §1

[4] = compound: Cc1ncc(-c2ccnc(Nc3ccc(S(C)(=O)=O)cc3)n2)n1C(C)C
Procedure, shortened: as §1

[5] = compound: Cn1cc(-c2ccc3c(c2)CCN3C(=O)Cc2cccc(C(F)(F)F)c2)c2c(N)ncnc21
Procedure, shortened: as §1

quisinostat = compound: Cn1cc(CNCC2CCN(c3ncc(C(=O)NO)cn3)CC2)c2ccccc21 [quisinostat]
Procedure, shortened: as §1

tipifarnib = compound: Cn1cncc1[C@@](N)(c1ccc(Cl)cc1)c1ccc2c(c1)c(-c1cccc(Cl)c1)cc(=O)n2C [tipifarnib]
Procedure, shortened: as §1

[6] = compound: NC(=O)Nc1cc(-c2cccc(F)c2)sc1C(=O)N[C@H]1CCCNC1
Procedure, shortened: as §1

[7] = compound: NC(=O)c1cnc(N[C@@H]2CCCC[C@@H]2N)nc1Nc1cccc(-n2nccn2)c1
Procedure, shortened: as §1

[8] = compound: NC1(c2ccc(-c3nc4ccn5c(=O)[nH]nc5c4cc3-c3ccccc3)cc2)CCC1
Procedure, shortened: as §1

Measured: log2 fold change

VRK1 (UniProt Q99986)
Sequence of UniProt Q99986 (Q99986 whole entry, looked up): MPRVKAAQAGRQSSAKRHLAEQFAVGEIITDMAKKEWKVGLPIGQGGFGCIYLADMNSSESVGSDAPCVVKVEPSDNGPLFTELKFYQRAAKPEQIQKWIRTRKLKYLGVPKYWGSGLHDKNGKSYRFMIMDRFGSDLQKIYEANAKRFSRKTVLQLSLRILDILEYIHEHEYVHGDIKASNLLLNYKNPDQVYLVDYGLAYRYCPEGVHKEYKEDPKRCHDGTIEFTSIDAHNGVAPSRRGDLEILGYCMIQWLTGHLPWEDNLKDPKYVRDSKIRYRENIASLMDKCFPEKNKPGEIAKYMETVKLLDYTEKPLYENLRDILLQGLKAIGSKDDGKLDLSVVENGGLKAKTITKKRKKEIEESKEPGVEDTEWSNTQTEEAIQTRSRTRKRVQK
inactive: lapatinib -0.005 | pictilisib 0.002 | crizotinib -0.023 | [1] 0.172 | duvelisib 0.013 | gandotinib -0.078 | tozasertib -0.052 | doramapimod -0.052 | bafetinib -0.042 | [2] -0.014 | nilotinib -0.002 | [3] 0 | dasatinib -0.001 | [4] 0.005 | [5] 0.032 | quisinostat -0.059 | tipifarnib -0.018 | [6] 0.015 | [7] 0.003 | [8] -0.046

WDR45 isoform 2 (UniProt Q9Y484)
active: [1] -0.229
inactive: lapatinib -0.002 | pictilisib -0.011 | crizotinib -0.048 | duvelisib -0.04 | gandotinib -0.051 | tozasertib -0.025 | doramapimod 0.054 | bafetinib -0.047 | [2] 0.179 | nilotinib 0.04 | [3] -0.01 | dasatinib -0.085 | [4] -0.027 | [5] 0.049 | quisinostat 0.06 | tipifarnib 0.009 | [6] 0.013 | [7] -0.042 | [8] -0.028

VPS39 (UniProt Q96JC1)
Sequence of UniProt Q96JC1 (Q96JC1 whole entry, looked up): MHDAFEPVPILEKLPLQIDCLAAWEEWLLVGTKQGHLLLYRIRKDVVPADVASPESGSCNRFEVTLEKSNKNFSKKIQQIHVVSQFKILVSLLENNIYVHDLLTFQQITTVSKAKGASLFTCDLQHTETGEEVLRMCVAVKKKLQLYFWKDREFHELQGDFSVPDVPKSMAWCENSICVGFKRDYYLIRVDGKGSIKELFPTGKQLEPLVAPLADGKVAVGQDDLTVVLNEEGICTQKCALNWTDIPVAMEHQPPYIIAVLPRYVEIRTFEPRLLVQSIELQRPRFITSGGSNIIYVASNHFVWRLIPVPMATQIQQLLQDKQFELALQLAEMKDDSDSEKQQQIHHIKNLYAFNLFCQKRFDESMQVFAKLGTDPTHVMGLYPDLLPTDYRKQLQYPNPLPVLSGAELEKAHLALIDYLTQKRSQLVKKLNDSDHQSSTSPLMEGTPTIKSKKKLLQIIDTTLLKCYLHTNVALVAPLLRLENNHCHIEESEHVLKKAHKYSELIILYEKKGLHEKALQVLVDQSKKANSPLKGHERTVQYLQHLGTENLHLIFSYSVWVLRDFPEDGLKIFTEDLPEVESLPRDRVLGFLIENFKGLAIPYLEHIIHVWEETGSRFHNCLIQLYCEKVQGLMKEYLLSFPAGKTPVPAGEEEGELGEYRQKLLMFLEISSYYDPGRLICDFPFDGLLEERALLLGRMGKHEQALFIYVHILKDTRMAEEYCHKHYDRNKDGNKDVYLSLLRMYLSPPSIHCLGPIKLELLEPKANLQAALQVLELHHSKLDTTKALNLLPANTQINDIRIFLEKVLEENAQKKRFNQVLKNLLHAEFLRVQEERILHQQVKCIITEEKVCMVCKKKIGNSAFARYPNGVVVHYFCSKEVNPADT
inactive: lapatinib -0.018 | pictilisib -0.018 | crizotinib -0.066 | duvelisib 0.015 | gandotinib -0.169 | tozasertib 0.021 | doramapimod 0.015 | bafetinib -0.045 | [2] -0.229 | nilotinib 0.03 | [3] -0.008 | dasatinib -0.044 | [4] 0.024 | [5] -0.003 | quisinostat -0.046 | tipifarnib 0.002 | [6] 0.005 | [7] -0.008 | [8] -0.003
active: [1] 0.603

UTP18 (UniProt Q9Y5J1)
inactive: lapatinib 0.032 | pictilisib 0.125 | crizotinib -0.05 | [1] 0.097 | duvelisib -0.065 | gandotinib -0.055 | tozasertib 0.074 | doramapimod -0.025 | bafetinib -0.084 | [2] -0.038 | nilotinib 0.059 | [3] -0.009 | dasatinib 0.005 | [4] -0.179 | [5] -0.03 | quisinostat -0.034 | tipifarnib -0.002 | [6] 0.058 | [7] -0.016 | [8] 0.074

VRK2 (UniProt Q86Y07)
Sequence of UniProt Q86Y07 (Q86Y07 whole entry, looked up): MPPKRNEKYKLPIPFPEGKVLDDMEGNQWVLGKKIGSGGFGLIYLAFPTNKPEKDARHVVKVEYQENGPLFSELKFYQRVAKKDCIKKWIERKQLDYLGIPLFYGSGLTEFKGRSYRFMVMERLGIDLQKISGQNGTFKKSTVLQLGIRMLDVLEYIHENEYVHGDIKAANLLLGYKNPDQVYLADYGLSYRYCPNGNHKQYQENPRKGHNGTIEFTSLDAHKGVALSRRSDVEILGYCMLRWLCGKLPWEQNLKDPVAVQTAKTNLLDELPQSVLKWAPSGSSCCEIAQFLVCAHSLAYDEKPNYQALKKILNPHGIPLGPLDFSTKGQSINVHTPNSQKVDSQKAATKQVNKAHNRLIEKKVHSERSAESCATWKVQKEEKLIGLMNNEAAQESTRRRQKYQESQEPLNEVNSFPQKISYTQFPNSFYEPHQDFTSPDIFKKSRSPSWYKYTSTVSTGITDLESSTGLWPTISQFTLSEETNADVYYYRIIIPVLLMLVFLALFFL
inactive: lapatinib 0.03 | pictilisib 0.002 | crizotinib -0.069 | duvelisib -0.016 | gandotinib -0.04 | tozasertib -0.026 | doramapimod -0.063 | bafetinib -0.03 | [2] 0.03 | nilotinib 0.048 | [3] 0.219 | dasatinib 0.185 | [4] 0.017 | [5] 0.17 | quisinostat -0.044 | tipifarnib -0.018 | [6] 0.026 | [7] -0.003 | [8] -0.006
active: [1] 0.353

WDR24 (UniProt Q96S15)
Sequence of UniProt Q96S15 (Q96S15 whole entry, looked up): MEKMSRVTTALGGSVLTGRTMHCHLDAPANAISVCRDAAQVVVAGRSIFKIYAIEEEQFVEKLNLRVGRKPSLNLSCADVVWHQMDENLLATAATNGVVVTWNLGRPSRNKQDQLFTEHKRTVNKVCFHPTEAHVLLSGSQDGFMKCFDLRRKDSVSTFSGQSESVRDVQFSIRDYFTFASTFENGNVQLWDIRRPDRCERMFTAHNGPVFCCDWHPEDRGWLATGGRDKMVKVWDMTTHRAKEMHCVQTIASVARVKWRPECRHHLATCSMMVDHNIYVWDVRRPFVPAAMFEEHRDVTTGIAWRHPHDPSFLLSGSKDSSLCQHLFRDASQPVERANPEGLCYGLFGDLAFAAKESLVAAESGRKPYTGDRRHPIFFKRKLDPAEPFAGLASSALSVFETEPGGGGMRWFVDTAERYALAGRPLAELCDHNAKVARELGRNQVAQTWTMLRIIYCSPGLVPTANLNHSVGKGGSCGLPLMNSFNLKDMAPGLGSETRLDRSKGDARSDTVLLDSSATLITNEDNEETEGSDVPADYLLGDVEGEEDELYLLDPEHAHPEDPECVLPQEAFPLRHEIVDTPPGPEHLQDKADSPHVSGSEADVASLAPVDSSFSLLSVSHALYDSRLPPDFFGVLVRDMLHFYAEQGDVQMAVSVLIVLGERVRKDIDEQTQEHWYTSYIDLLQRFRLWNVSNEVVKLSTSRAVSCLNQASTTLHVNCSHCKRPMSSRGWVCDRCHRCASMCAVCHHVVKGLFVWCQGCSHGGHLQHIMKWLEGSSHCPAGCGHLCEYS
inactive: lapatinib -0.004 | pictilisib 0.104 | crizotinib -0.006 | [1] -0.072 | duvelisib 0.004 | gandotinib 0.072 | tozasertib 0.065 | doramapimod -0.166 | bafetinib -0.134 | [2] 0.125 | nilotinib 0.124 | [3] -0.09 | dasatinib -0.072 | [4] 0.05 | [5] -0.022 | quisinostat -0.013 | tipifarnib -0.096 | [6] 0.038 | [7] 0.04 | [8] -0.002

ZMYM4 (UniProt Q5VZL5)
inactive: lapatinib -0.022 | pictilisib 0.037 | crizotinib -0.009 | [1] -0.07 | duvelisib -0.007 | gandotinib 0.004 | tozasertib 0.028 | doramapimod 0.031 | bafetinib 0.008 | [2] 0.042 | nilotinib -0.016 | [3] 0.003 | dasatinib -0.001 | [4] -0.005 | [5] -0.061 | quisinostat -0.028 | tipifarnib -0.051 | [6] 0.067 | [7] 0.021 | [8] -0.003

WDHD1 (UniProt O75717)
inactive: lapatinib -0.017 | pictilisib -0.025 | crizotinib -0.035 | [1] 0.077 | duvelisib 0.007 | gandotinib -0.082 | tozasertib -0.043 | doramapimod 0.011 | bafetinib 0.023 | [2] -0.037 | nilotinib -0.008 | [3] 0.026 | dasatinib -0.023 | [4] 0.012 | [5] 0.01 | quisinostat -0.029 | tipifarnib -0.01 | [6] 0.008 | [7] 0.013 | [8] 0.01

YDJC (UniProt A8MPS7)
Sequence of UniProt A8MPS7 (A8MPS7 whole entry, looked up): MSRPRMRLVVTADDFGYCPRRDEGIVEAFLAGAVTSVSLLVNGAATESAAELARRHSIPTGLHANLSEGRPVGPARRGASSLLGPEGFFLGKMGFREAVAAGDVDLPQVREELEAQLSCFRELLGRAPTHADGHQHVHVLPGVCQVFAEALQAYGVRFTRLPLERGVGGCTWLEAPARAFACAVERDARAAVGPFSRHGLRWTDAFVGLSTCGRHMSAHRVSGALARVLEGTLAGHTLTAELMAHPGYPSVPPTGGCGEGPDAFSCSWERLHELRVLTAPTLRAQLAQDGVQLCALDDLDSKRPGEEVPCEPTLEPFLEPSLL
inactive: lapatinib -0.003 | pictilisib -0.016 | crizotinib 0.022 | [1] -0.031 | duvelisib -0.044 | gandotinib 0.02 | tozasertib 0.022 | doramapimod 0.025 | bafetinib -0.017 | [2] -0.033 | nilotinib -0.027 | [3] 0.045 | dasatinib -0.1 | [4] -0.044 | [5] -0.02 | quisinostat -0.03 | tipifarnib -0.045 | [6] -0.001 | [7] 0.021 | [8] 0.074

ZNF451 (UniProt Q9Y4E5)
inactive: lapatinib -0.044 | pictilisib -0.054 | crizotinib -0.042 | [1] -0.053 | duvelisib 0.007 | gandotinib -0.069 | tozasertib -0.045 | doramapimod 0.052 | bafetinib -0.074 | [2] 0.003 | nilotinib 0.016 | [3] 0.013 | dasatinib -0.028 | [4] -0.033 | [5] 0.02 | quisinostat -0.044 | tipifarnib -0.049 | [6] 0.022 | [7] 0.044 | [8] -0.038

WDR3 (UniProt Q9UNX4)
inactive: lapatinib -0.012 | pictilisib -0.113 | crizotinib -0.003 | [1] -0.054 | duvelisib 0.008 | gandotinib -0.022 | tozasertib 0.003 | doramapimod 0.01 | bafetinib -0.083 | [2] 0.14 | nilotinib 0.055 | [3] 0.001 | dasatinib -0.069 | [4] -0.016 | [5] 0.027 | quisinostat 0.044 | tipifarnib -0.003 | [6] 0.021 | [7] 0.023 | [8] 0.009

WRN (UniProt Q14191)
Sequence of UniProt Q14191 (Q14191 whole entry, looked up): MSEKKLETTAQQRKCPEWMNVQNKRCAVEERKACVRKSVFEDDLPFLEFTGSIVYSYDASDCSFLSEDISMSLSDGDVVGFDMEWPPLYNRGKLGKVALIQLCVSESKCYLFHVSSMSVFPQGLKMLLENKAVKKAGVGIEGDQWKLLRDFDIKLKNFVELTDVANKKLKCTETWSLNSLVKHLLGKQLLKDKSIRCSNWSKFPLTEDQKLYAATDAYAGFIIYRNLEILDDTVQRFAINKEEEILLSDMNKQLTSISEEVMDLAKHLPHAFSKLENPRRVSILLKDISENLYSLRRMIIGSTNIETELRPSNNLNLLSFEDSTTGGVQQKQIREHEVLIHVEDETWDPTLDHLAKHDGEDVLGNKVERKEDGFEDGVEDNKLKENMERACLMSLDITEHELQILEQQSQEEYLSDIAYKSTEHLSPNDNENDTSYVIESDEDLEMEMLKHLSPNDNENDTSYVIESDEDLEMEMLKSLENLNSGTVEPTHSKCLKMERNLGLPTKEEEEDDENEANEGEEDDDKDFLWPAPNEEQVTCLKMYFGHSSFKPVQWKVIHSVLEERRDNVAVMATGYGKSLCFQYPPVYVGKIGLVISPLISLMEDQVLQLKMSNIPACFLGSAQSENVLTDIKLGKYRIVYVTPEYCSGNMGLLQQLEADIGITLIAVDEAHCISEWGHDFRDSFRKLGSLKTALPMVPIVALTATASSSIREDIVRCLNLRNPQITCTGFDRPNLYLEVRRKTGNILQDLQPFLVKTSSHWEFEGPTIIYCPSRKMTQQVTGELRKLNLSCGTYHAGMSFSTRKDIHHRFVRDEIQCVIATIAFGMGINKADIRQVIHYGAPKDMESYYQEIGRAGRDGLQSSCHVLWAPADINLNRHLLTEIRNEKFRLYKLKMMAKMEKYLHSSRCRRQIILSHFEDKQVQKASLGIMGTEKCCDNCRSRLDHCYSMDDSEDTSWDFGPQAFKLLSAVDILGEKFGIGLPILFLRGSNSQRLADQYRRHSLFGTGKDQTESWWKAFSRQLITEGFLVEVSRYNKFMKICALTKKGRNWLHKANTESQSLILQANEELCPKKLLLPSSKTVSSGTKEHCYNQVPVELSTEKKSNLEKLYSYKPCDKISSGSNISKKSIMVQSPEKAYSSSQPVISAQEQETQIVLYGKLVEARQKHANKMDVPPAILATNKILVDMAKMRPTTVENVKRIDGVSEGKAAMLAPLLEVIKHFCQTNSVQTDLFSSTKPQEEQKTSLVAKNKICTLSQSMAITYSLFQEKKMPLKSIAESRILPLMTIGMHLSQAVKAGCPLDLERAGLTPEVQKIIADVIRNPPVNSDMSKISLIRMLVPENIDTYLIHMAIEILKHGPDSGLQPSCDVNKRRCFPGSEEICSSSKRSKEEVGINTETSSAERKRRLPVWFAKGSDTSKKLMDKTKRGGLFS
inactive: lapatinib -0.008 | pictilisib 0.006 | crizotinib -0.031 | [1] -0.042 | duvelisib -0.034 | gandotinib -0.008 | tozasertib 0.037 | doramapimod 0.02 | bafetinib -0.064 | [2] 0.073 | nilotinib -0.027 | [3] -0.018 | dasatinib -0.108 | [4] -0.004 | [5] 0.022 | quisinostat -0.042 | tipifarnib -0.005 | [6] 0.03 | [7] 0.089 | [8] -0.013

UPF3B (UniProt Q9BZI7)
Sequence of UniProt Q9BZI7 (Q9BZI7 whole entry, looked up): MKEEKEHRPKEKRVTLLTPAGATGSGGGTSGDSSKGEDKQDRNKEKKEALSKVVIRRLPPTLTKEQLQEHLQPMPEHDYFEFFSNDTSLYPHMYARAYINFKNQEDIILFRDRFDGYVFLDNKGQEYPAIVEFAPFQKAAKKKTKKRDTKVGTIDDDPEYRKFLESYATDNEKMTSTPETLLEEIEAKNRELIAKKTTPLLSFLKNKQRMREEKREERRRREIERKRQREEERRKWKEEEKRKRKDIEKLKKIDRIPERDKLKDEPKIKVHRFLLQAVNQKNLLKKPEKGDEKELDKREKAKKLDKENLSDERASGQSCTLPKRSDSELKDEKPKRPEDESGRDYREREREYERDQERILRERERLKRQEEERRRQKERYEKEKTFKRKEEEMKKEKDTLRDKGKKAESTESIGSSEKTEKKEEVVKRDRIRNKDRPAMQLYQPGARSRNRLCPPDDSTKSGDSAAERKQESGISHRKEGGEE
inactive: lapatinib 0.005 | pictilisib 0.021 | crizotinib 0.007 | [1] -0.171 | duvelisib 0.016 | gandotinib 0.037 | tozasertib 0.031 | doramapimod 0.003 | bafetinib -0.012 | [2] 0.067 | nilotinib -0.016 | [3] 0.012 | dasatinib 0.004 | [4] 0.014 | [5] 0.005 | quisinostat -0.013 | tipifarnib 0.014 | [6] 0.022 | [7] -0.025 | [8] -0.003

VPS37B (UniProt Q9H9H4)
inactive: lapatinib 0.016 | pictilisib -0.053 | crizotinib 0.017 | [1] 0.034 | duvelisib -0.009 | gandotinib -0.028 | tozasertib 0.021 | doramapimod 0.006 | bafetinib -0.034 | [2] -0.04 | nilotinib 0.025 | [3] -0.078 | dasatinib -0.024 | [4] 0.046 | [5] -0.01 | quisinostat -0.05 | tipifarnib -0.002 | [6] -0.024 | [7] -0.005 | [8] 0

VPS28 (UniProt Q9UK41)
Sequence of UniProt Q9UK41 (Q9UK41 whole entry, looked up): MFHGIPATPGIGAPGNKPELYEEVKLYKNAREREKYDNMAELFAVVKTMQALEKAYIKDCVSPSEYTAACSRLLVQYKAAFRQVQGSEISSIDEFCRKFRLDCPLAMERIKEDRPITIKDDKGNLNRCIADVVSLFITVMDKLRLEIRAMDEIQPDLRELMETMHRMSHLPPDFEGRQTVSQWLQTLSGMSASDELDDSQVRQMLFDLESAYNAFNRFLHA
inactive: lapatinib 0.038 | pictilisib -0.005 | crizotinib 0.051 | [1] -0.132 | duvelisib -0.032 | gandotinib 0.018 | tozasertib -0.03 | doramapimod -0.005 | bafetinib 0.034 | [2] 0.034 | nilotinib -0.031 | [3] 0.034 | dasatinib 0.021 | [4] 0.004 | [5] 0.086 | quisinostat 0.081 | tipifarnib 0.029 | [6] -0.038 | [7] 0.012 | [8] -0.027

WDR6 (UniProt Q9NNW5)
inactive: lapatinib -0.023 | pictilisib -0.03 | crizotinib -0.049 | [1] -0.05 | duvelisib -0.005 | gandotinib -0.007 | tozasertib -0.013 | doramapimod -0.007 | bafetinib -0.022 | [2] 0.024 | nilotinib -0.017 | [3] 0.002 | dasatinib -0.018 | [4] -0.003 | [5] 0.026 | quisinostat -0.075 | tipifarnib 0.036 | [6] 0.033 | [7] 0.006 | [8] -0.032
